For 14 compounds, Potency and outcome results are on record in PubChem BioAssay (Tox21).

The nature of assay [1]: qHTS assay to test for compound auto fluorescence at 535 nm (green) in HEK293 cells (AID 720680). On the technique in general: Quantitative high-throughput screening tests each substance at several concentrations.
Assay [2] can be described thus: qHTS assay to test for compound auto fluorescence at 460 nm (blue) in HEK293 cell free culture (AID 720681). In a few lines: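 Test compounds were pinned into cell-free culture medium (DMEM with 10% FBS) and fluorescence was read directly at Ex/Em 405/460 nm. Signals were expressed as fluorescence equivalents of triamterene, with DMSO vehicle as control.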
Assay [3] in a line: qHTS assay to test for compound auto fluorescence at 590 nm (red) in HEK293 cell free culture (AID 720683). The gist of the method: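 Tox21 10K library compounds were pinned into cell-free DMEM with 10% FBS and fluorescence was read at excitation 540 nm. Activity is expressed as Rose Bengal sodium equivalency.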
The nature of assay [4]: qHTS assay to test for compound auto fluorescence at 590 nm (red) in HepG2 cell free culture (AID 720684). In a few lines:
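Readout: intrinsic compound fluorescence at 590 nm emission after 540 nm excitation, scaled to Rose Bengal sodium. Matrix was cell-free MEM with 10% FBS; DMSO vehicle wells served as control.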

Assay [5] is described as follows: qHTS assay to test for compound auto fluorescence at 460 nm (blue) in HepG2 cell free culture (AID 720685). The gist of the method:
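Cell-free plates of MEM plus 10% FBS received 23 nL compound or DMSO vehicle; blue-channel (405/460 nm) intensity scored against triamterene as reference fluorophore.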

Assay [6] in a line: qHTS assay to test for compound auto fluorescence at 535 nm (green) in HepG2 cell free culture (AID 720686).
Assay [7] is described as follows: qHTS assay to test for compound auto fluorescence at 460 nm (blue) in HepG2 cells (AID 720687). In a few lines: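 Cells (2,000/well in MEM with 10% FBS) attached overnight at 37 C, then were exposed to compound or DMSO for 1 hr at 37 C, 5% CO2. Fluorescence read at Ex/Em 405/460 nm, expressed as triamterene-equivalent signal.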
The nature of assay [8]: qHTS assay to identify small molecule antagonists of the androgen receptor (AR) signaling pathway - cell viability counter screen (AID 743033; further: nearly all actives have a fitted effect of over 45% in size; further: potency means the concentration at half of the fitted maximal effect).
For assay [9], the target named is Glucocorticoid receptor (Homo sapiens) (UniProt P04150). In words: qHTS assay to identify small molecule agonists of the glucocorticoid receptor (GR) signaling pathway (AID 720691; active means well fitted activation curve with a large enough effect in the signal ratio in the repeat runs, not every such curve was filed as active; the % refers to the signal ratio). In a few lines:
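A HeLa cervical cancer line expressing GR and a glucocorticoid response element-driven beta-lactamase gene is treated with compounds for 18 h; LiveBLAzer B/G FRET substrate is then applied and fluorescence read.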

For assay [10] the target is unchanged. Nature of the assay: qHTS assay to identify small molecule antagonists of the glucocorticoid receptor (GR) signaling pathway (AID 720692; active means well fitted inhibition curve with a large enough effect in the signal ratio in the repeat runs, not every such curve was filed as active; the % refers to the signal ratio). In a few lines:
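GRE-bla HeLa line, dex-stimulated (5 nM final). Compound exposure 18 h, 37 C. Beta-lactamase FRET read after 2 h RT substrate.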

Assay [11] in a line: qHTS assay to identify small molecule antagonists of the glucocorticoid receptor (GR) signaling pathway - cell viability counter screen (AID 720693). Further: nearly all actives have a fitted effect of over 55% in size. Further: potency means the concentration at half of the fitted maximal effect.
Assay [12] is described as follows: qHTS assay for identifying genotoxic compounds that show differential cytotoxicity against isogenic chicken DT40 cell lines with known DNA damage response pathways - Rev3 mutant cell line (AID 743014). Further: nearly all actives have a fitted effect of over 55% in size. Further: potency means the concentration at half of the fitted maximal effect.
Assay [13] is described as follows: qHTS assay for identifying genotoxic compounds that show differential cytotoxicity against isogenic chicken DT40 cell lines with known DNA damage response pathways - Rad54/Ku70 mutant cell line (AID 743015). Further: nearly all actives have a fitted effect of over 60% in size. Further: potency means the concentration at half of the fitted maximal effect.
Assay [14] is described as follows: qHTS assay to identify small molecule antagonists of the androgen receptor (AR) signaling pathway using the MDA cell line - cell viability counter screen (AID 743041; further: nearly all actives have a fitted effect of over 45% in size; further: potency means the concentration at half of the fitted maximal effect). In a few lines:
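qHTS viability read-out; MDA-kb2 AR-luc; R1881-stimulated; 16 h exposure at 37C, 0% CO2; CellTiter-Fluor, 30 min; fluorescence intensity.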

Assay [15] is described as follows: qHTS assay to identify small molecule antagonists of the thyroid receptor (TR) signaling pathway - cell viability counter screen (AID 743064). Further: nearly all actives have a fitted effect of over 50% in size. Further: potency means the concentration at half of the fitted maximal effect. The gist of the method: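 GH3.TRE-Luc rat pituitary cells dosed after 4 hr plating, co-stimulated with T3 at 1 nM final, incubated 23.5 h at 37 C. Viability measured in the same wells by CellTiter-Fluor fluorescence after 30 min further at 37 C.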

Assay [16] is described as follows: qHTS assay for identifying genotoxic compounds that show differential cytotoxicity against isogenic chicken DT40 cell lines with known DNA damage response pathways - wild type cell line (AID 743012). Further: nearly all actives have a fitted effect of over 60% in size. Further: potency means the concentration at half of the fitted maximal effect. In a few lines:
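300 wt DT40 cells/well; cpd (DMSO) pintool-transferred after ~0.5 h at 37 C/5% CO2; 40 h incubation; CellTiter-Glo added, 30 min RT; luminescence read.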

The target in assay [17] is Androgen receptor (Homo sapiens) (UniProt P10275). In words: qHTS assay to identify small molecule antagonists of the androgen receptor (AR) signaling pathway using the MDA cell line (AID 743042; further: nearly all actives have a fitted effect of over 55% in size). In a few lines:
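MDA-kb2 cells (human breast carcinoma, stably carrying an MMTV-luciferase reporter responsive to AR and GR) were plated at 3,000 cells/well and preincubated 5 hr at 37C, then given compound plus R1881 agonist for 16 h. ONE-Glo luminescence was read.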

Assay [18] shares this target. In words: qHTS assay to identify small molecule antagonists of the androgen receptor (AR) signaling pathway (AID 743035; active means well fitted inhibition curve with a large enough effect in the signal ratio in the repeat runs, not every such curve was filed as active; the % refers to the signal ratio). The gist of the method: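 In this cell-based reporter screen, compounds were tested in concentration series against R1881-activated HEK293 cells expressing beta-lactamase under UAS control; after 16 h at 37C, FRET substrate was added and fluorescence read 2 h later.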

The target is the same in assay [19]. In words: qHTS assay to identify small molecule agonists of the androgen receptor (AR) signaling pathway (AID 743036; active means well fitted activation curve with a large enough effect in the signal ratio in the repeat runs, with a control signal flat, not every such curve was filed as active; the % refers to the signal ratio). In a few lines:
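AR-UAS-bla HEK293 cells, plated 4 h before dosing, were treated with compound for 16 h at 37C. beta-Lactamase reporter read after 2 h with LiveBLAzer B/G FRET substrate at room temperature.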

“And” between values parts separate entries of the source, which are not always exact repeats. Equal values may be shown once. Inconclusive results are not listed. The source holds several records for some structures; these can differ, active in one and inactive in another. The source made the active and inactive calls. Unless noted, the call rests on the fitted dose curve; in most records, active means well fitted curve in the direction sought with a large enough effect in the repeat runs; inconclusive means weak or mixed curves; inactive means no such curve, though single readings can be large; an effect the other way counts as inactive or inconclusive.

Sequence of Glucocorticoid receptor (Homo sapiens) (P04150 whole entry, looked up): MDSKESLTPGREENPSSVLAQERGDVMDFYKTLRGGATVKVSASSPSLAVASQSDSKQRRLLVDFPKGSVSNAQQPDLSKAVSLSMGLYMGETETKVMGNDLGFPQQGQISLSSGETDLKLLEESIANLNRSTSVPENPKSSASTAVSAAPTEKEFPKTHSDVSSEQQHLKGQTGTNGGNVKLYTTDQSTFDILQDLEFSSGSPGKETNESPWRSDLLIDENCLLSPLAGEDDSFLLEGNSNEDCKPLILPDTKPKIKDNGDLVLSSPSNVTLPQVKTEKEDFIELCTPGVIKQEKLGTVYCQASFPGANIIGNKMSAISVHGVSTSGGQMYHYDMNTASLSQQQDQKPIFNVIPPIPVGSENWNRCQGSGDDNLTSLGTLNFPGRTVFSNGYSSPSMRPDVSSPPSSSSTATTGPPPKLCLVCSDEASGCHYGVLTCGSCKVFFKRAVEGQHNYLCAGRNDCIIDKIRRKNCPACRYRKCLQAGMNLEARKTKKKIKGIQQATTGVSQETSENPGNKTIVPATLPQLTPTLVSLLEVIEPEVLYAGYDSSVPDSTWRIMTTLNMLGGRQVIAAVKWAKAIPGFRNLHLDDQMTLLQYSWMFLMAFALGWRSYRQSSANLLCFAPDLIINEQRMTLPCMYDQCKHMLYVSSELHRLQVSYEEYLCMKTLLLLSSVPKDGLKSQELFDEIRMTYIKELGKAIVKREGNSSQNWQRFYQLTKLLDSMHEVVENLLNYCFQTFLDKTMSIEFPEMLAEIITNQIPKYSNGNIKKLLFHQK
Sequence of Androgen receptor (Homo sapiens) (P10275 whole entry, looked up): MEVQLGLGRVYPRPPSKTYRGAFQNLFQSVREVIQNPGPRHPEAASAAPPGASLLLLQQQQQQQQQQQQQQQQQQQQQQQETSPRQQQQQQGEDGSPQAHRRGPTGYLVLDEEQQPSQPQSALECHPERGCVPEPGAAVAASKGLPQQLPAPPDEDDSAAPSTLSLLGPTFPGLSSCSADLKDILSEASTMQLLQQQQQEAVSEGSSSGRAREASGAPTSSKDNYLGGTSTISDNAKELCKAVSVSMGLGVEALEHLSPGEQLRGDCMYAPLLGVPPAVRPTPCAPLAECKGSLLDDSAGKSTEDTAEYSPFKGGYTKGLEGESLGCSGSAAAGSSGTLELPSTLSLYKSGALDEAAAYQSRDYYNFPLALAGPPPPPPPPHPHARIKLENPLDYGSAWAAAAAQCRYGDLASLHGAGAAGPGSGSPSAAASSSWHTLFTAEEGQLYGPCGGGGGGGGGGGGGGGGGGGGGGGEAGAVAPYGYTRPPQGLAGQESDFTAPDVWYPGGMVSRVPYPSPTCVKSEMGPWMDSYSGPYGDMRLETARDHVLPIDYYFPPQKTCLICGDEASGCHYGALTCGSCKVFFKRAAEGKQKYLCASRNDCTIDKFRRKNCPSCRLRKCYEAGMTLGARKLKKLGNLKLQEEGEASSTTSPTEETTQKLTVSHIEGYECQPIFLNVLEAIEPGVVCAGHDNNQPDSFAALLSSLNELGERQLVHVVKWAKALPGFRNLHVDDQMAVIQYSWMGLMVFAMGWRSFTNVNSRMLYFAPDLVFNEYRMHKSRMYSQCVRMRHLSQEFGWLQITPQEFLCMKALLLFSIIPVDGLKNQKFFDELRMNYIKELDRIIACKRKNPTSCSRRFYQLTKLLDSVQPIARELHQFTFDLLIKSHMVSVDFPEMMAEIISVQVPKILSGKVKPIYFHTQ

With `CC/C(=C(\c1ccccc1)c1ccc(OCCN(C)C)cc1)c1ccccc1`, the Potency result in assay [1], in [2], in assay [3], in assay [4], in [5] and in [6] was “inactive” throughout. Moreover, the Potency entry in [7] is “inactive”. Further, the Potency in assay [8] was 13.9 µM (active) and 15.5 µM (active) and 11.1 µM (active).

Consider `CNNCc1ccc(C(=O)NC(C)C)cc1`, for which the Potency entry in assay [1], in [2], in assay [3], in [4], in assay [5] and in [6] was “inactive” each time. The Potency entry in [7], in assay [9], in assay [10], in assay [11], in assay [12] and in assay [13] was “inactive” throughout. Besides, the Potency result in assay [8], in [14] and in [15] was “inactive” each time.

In the case of `COc1ccc2cc(S(=O)(=O)N[C@H](CC(=O)N[C@H](Cc3ccc(CN4[C@H](C)CCC[C@@H]4C)cc3)C(=O)N(C)C(C)C)c3ccc4c(c3)OCO4)ccc2c1`, the Potency result in assay [1], in [2], in assay [3], in assay [4], in assay [5] and in [6] was “inactive” throughout. Also, the Potency entry in assay [7] is “inactive”. Moreover, the Potency in [16] is 7.28 µM (active); in [12], 9.17 µM (active); in assay [13], 5.16 µM (active); in assay [8], 20.7 µM (active); in [15] it was 2.58 µM (active).

Consider `O=C(Nc1ncc([N+](=O)[O-])s1)c1cccs1`, for which the Potency entry in [1], in [2], in [3], in [4], in assay [5] and in assay [6] was “inactive” throughout. The Potency entry in [7], in assay [9] and in assay [17] was “inactive” each time. In addition, the Potency is 9.52 µM (active) in assay [11], 29.8 µM (active) in assay [12] and 26.6 µM (active) in assay [13].

For the compound `CCCCC1(COC(=O)CCC(=O)O)C(=O)N(c2ccccc2)N(c2ccccc2)C1=O`, the Potency result in [1], in assay [2], in assay [3], in [4], in assay [5] and in assay [6] was “inactive” each time. Further, the Potency entry in [7], in [11], in assay [12], in assay [13], in assay [8] and in assay [18] was “inactive” each time. In addition, the Potency result in assay [14], in assay [17] and in assay [15] was “inactive” each time. For the same compound, the compound was called inactive in [19].

For `CCCCCCCC(=O)OCC(COC(=O)CCCCCCC)OC(=O)CCCCCCC`, the Potency entry in [1], in assay [2], in assay [3], in assay [4], in assay [5] and in assay [6] was “inactive” throughout. The Potency result in [7], in assay [9], in assay [10], in assay [11], in assay [12] and in assay [13] was “inactive” each time. Further, the Potency entry in assay [8], in assay [14] and in assay [15] was “inactive” each time.

Regarding `CN1CCC[C@H]1c1cccnc1`, the Potency result in assay [1], in assay [2], in assay [3], in assay [4], in assay [5] and in assay [6] was “inactive” throughout. Moreover, the Potency entry in assay [7], in assay [11], in [16], in assay [12], in assay [13] and in assay [8] was “inactive” throughout. In addition, the Potency result in [14] and in assay [15] was “inactive” throughout.

For the compound `O=c1[nH]cc(F)c(=O)[nH]1`, the Potency result in assay [1], in assay [2], in assay [3], in [4], in assay [5] and in assay [6] was “inactive” in each case. Moreover, the Potency entry in assay [7], in [9], in assay [10], in assay [11], in assay [8] and in assay [14] was “inactive” throughout. The Potency was 50.4 µM (active) and 27.9 µM (active) in [12]; 21.1 µM (active) and 40 µM (active) and 17.6 µM (active) in assay [13]; 20.1 µM (active) in assay [15].

For `CC(C)c1c(C(=O)Nc2ccccc2)c(-c2ccccc2)c(-c2ccc(F)cc2)n1CC[C@@H](O)C[C@@H](O)CC(=O)O`, the Potency entry in [1], in assay [2], in assay [3], in [4], in [5] and in [6] was “inactive” in each case. The Potency result in assay [7], in assay [9], in assay [11], in assay [8] and in assay [14] was “inactive” in each case. The Potency entry in [15] was “inactive and 57.1 µM (active)”.

For `CN(C)CCOC(C)(c1ccccc1)c1ccccn1` (centres undefined), the Potency result in assay [1], in assay [2], in [3], in [4], in assay [5] and in [6] was “inactive” each time. Moreover, the Potency entry in [7], in assay [11], in [12], in [13], in [8] and in [14] was “inactive” throughout.

For `Cc1cn([C@H]2C=C[C@@H](CO)O2)c(=O)[nH]c1=O`, the Potency entry in [1], in assay [2], in [3], in [4], in [5] and in assay [6] was “inactive” throughout. Moreover, the Potency entry in assay [7], in [11], in [16], in [12], in assay [13] and in assay [8] was “inactive” in each case. In addition, the Potency entry in assay [14] and in assay [15] was “inactive” in each case.

With `CN1[C@@H]2CC(OC(=O)[C@H](CO)c3ccccc3)C[C@H]1[C@@H]1O[C@@H]12` (some centres undefined), the Potency entry in assay [1], in [2], in [3], in assay [4], in assay [5] and in assay [6] was “inactive” in each case. The Potency entry in [7], in assay [11], in [8], in assay [14] and in assay [15] was “inactive” in each case.

Consider `CCCCCCCCCCCCCCCC[N+](C)(C)Cc1ccccc1`, for which the Potency result in assay [1], in assay [2], in [3], in [4], in assay [5] and in assay [6] was “inactive” throughout. In [7], the Potency entry was “inactive”. In addition, the Potency was 21.3 µM (active) and 22.6 µM (active) and 35.3 µM (active) in assay [11]; 596 nM (active) and 794 nM (active) and 350 nM (active) in [16]; 750 nM (active) and 631 nM (active) and 783 nM (active) in assay [12]; 668 nM (active) and 891 nM (active) and 1.39 µM (active) in assay [13]; 16.9 µM (active) and 17.9 µM (active) and 17.7 µM (active) in assay [8]; 35.5 µM (active) and 27.8 µM (active) in assay [14]. In addition, the Potency in [15] is 18.8 µM (active) and 14.1 µM (active) and 24.8 µM (active).

Turning to `Oc1ccccc1`, the Potency entry in [1], in assay [2], in assay [3], in assay [4], in assay [5] and in [6] was “inactive” throughout. Besides, the Potency result in assay [7], in assay [11], in assay [16], in [12], in [13] and in assay [8] was “inactive” in each case. The Potency entry in assay [14] and in [15] was “inactive” throughout.
